# MEP2-GFP yeast – yeast TOR pathway MEP2-GFP modulation. S. cerevisiae MEP2-GFP strain, flow cytometry GFP, 3 h; 100% = DMSO control level. GFP response vs DMSO, % at 10 µM. 330,000 compounds, 0.51% hits;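 active = GFP response versus DMSO above a set limit, roughly screen mean plus 3 SD, cut at about 180% in these data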;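 also: median GFP fluorescence of the barcode-gated MEP2-GFP cells per well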
# CIT2 TOR yeast – yeast TOR pathway CIT2-GFP modulation. 320,000 compounds, 0.065% hits. S. cerevisiae CIT2-GFP strain, flow cytometry, 3 h; 100 means same as DMSO wells. GFP response vs DMSO, % at 10 µM;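 active = GFP response relative to DMSO above a set limit, near the screen mean plus 3 SD, cut at about 150% in these data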;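 also: ratio of well median GFP fluorescence to mean of DMSO wells on the plate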
# RPL19A TOR yeast – modulators of TOR pathway RPL19A-GFP in S. cerevisiae. S. cerevisiae RPL19A-GFP strain, flow cytometry, 3 h; active compounds read low. percent response vs DMSO, % at 10 µM. 330,000 compounds, 0.3% hits;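 active = percent response vs DMSO below 50%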;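 also: median channel GFP fluorescence of the barcoded RPL19A-GFP strain; ratio of sample median GFP to plate DMSO average so 100% = DMSO; lower means less RPL19A-GFP as with rapamycin TOR inhibition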
# AGP1-GFP MLPCN – alters AGP1-GFP fluorescence in TOR pathway yeast screen. GFP response vs DMSO, % at 10 µM. S. cerevisiae AGP1-GFP multiplex flow cytometry, 3 h; GFP as percent of DMSO wells. 320,000 compounds, 0.02% hits;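 active = GFP response relative to DMSO above a set limit, near screen average plus 3 SD, cut at about 150% in these data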;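 also: median GFP channel fluorescence of the gated AGP1 strain per well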
# LAP4 TOR yeast – modulators of TOR pathway LAP4-GFP in S. cerevisiae | S. cerevisiae LAP4-GFP multiplex, flow cytometry GFP, 3 h; median GFP as percent of DMSO wells | GFP response vs DMSO, % at 10 µM | 320,000 compounds, 0.34% hits | AID 2023;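 active = GFP response vs DMSO above a set limit, about the screen mean plus 3 SD, cut at about 150% in these data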
# LAP4 cherry2 – yeast LAP4-GFP modulation, second cherry pick; GFP response vs DMSO, % at 10 µM; 590 compounds, 20% hits; shares compounds with LAP4 TOR yeast; S. cerevisiae LAP4-GFP strain, flow cytometry GFP, 3 h;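 active = GFP signal as percent of the solvent control above about 150%, meaning raised reporter expression, limit read from the data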;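 also: ratio of well median GFP fluorescence to plate DMSO mean so 100% = DMSO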
# MEP2-GFP pick2 – yeast MEP2-GFP modulation, second cherry pick. shares compounds with LAP4 TOR yeast. S. cerevisiae MEP2-GFP strain, flow cytometry GFP, 3 h. GFP response vs DMSO, % at 10 µM. 590 compounds, 10% hits. AID 2622;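 active = GFP signal above 150% of the solvent control wells, that is a rise of more than half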;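 also: median channel GFP fluorescence of all gated yeast cells per well; ratio of median GFP to plate DMSO average so 100% = DMSO level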
# RPL19A-GFP pick2 – reconfirmed modulator of RPL19A-GFP TOR reporter in yeast. shares compounds with LAP4 TOR yeast. S. cerevisiae RPL19A-GFP strain, flow cytometry GFP, 3 h; active compounds read low; 100% means same as DMSO wells. GFP response vs DMSO, % at 10 µM. 590 compounds, 3% hits;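 active = under 65% GFP response relative to DMSO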;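 also: median GFP channel fluorescence per well over the all cells gate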
# CIT2 GFP CP2 – reconfirmed modulator of CIT2-GFP TOR reporter in yeast; 590 compounds, 8% hits; S. cerevisiae CIT2-GFP strain, flow cytometry GFP, 3 h; DMSO control wells read 100%; AID 2624; shares compounds with LAP4 TOR yeast; GFP response vs DMSO, % at 10 µM;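 active = GFP response vs DMSO above about 150%, limit read from the data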;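 also: median green fluorescence per well over all gated yeast cells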
# AGP1-GFP pick2 – second confirmation of modulators of TOR reporter AGP1-GFP in yeast | shares compounds with LAP4 TOR yeast | S. cerevisiae AGP1-GFP strain, flow cytometry GFP, 3 h | percent response vs DMSO, % at 10 µM | 590 tested, under 10 active | AID 2643;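 active = over 150 percent of DMSO response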;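 also: median GFP channel fluorescence over all cells without mother daughter split; sample median GFP divided by mean DMSO control so 100% equals DMSO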
# s288c autofluor – compound is autofluorescent in yeast s288c cells. shares compounds with LAP4 TOR yeast. S. cerevisiae s288c, 520 nm autofluorescence, flow cytometry, 3 h; active compounds read high; zero means same as solvent-only cells. fluorescence change (kMESF span) at 33 µM. 610 tested, under 10 active. AID 2757;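 active = fluorescence span over the dose series, or activity score, above about 33, limit read from the data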
# Yeast autofl DR – TOR screen hit shows autofluorescence in yeast s288c. shares compounds with LAP4 TOR yeast. S. cerevisiae s288c parental, compound autofluorescence, flow cytometry, 3 h. fluorescence change (span) at 33 µM. 110 tested, under 10 active. AID 488829;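 active = fluorescence change span, or the activity score built from it, above 25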
# TORC1 bypass gr – compounds blocking wildtype yeast growth but not TORC1 bypass cells; shares compounds with LAP4 TOR yeast; S. cerevisiae BY4741 spot growth rating, 48-72 h; active compounds read low; growth rating (0-3) at 30 µM; 120 tested, under 10 active; AID 504456;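 active = growth rating at most 1 for wild type yeast while the TORC1 bypass strain still grows fully, rated 3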
# Active calls of the source: *; / = not tested or not shown. The list is not random: actives were taken first. Their share in the collection is about 0.89%.
SMILES,MEP2-GFP yeast,CIT2 TOR yeast,RPL19A TOR yeast,AGP1-GFP MLPCN,LAP4 TOR yeast,LAP4 cherry2,MEP2-GFP pick2,RPL19A-GFP pick2,CIT2 GFP CP2,AGP1-GFP pick2,s288c autofluor,others
Cc1cc(-c2cc(C(=O)Nc3ccccc3)on2)nc(NCC2CC2)n1,92,96,98,87,108,102,121,103,104,105,/,
Nc1nc(N)c2nc(-c3ccccc3)c(N)nc2n1,332*,116,61,44,115,97,98,98,93,99,/,
Cc1ccc(-c2nc(C)sc2CC(=O)Nc2nnc(C)s2)cc1,155,94,53,41,97,113,122,100,118,104,0,
Cc1ccc(S(=O)(=O)c2ncccc2[N+](=O)[O-])cc1,104,99,88,101,199*,/,/,/,/,/,0.3,Yeast autofl DR=0.16;TORC1 bypass gr=3
CCCCC[C@H](O)/C=C/C1=C(CCCCCCC(=O)O)C(=O)CC1,107,91,105,99,95,/,/,/,/,/,/,
CC[C@@]1(c2ccccc2OC)ON(c2ccccc2C(F)(F)F)C1=O,80,88,93,73,116,147,112,101,107,104,0.6,
COc1ccnc(Oc2ccc(Cl)cc2)c1C#N,103,100,100,101,104,/,/,/,/,/,/,
O=C(OCC(=O)N1CCN(C(=O)c2ccco2)CC1)c1cc(-c2cccc(Br)c2)nc2ccccc12,125,121,66,126,162*,/,/,/,/,/,0.1,Yeast autofl DR=0.08;TORC1 bypass gr=3
CCc1noc(C)c1C(=O)NNC(=O)COc1ccc(C)c(C)c1,104,100,103,102,106,/,/,/,/,/,/,
C#CCOCCOCCOCCNc1nc(N2CCN(C(=O)CCCCCCCCCCNC(=O)Cn3cc(CCCCCN)nn3)CC2)nc(N2CCN(C(=O)CCCCCCCCCCNC(=O)[C@H]([C@@H](C)CC)n3cc(CCCCN=C(N)N)nn3)CC2)n1,81,78,86,77,151*,114,133,96,117,106,/,
O=C(/C=C/c1ccc(O)cc1)c1ccc(O)cc1O,100,105,105,97,112,/,/,/,/,/,/,
CCOC(=O)C(=NCCCN1CCOCC1)NNc1cccc(C(F)(F)F)c1,108,111,103,101,97,/,/,/,/,/,/,
O=C(O)CCCc1ccc2c(c1)CCc1ccccc1-2,87,59,87,72,173*,109,96,91,97,88,/,
Cc1ccc(NC(=O)c2cc(NC(=O)c3ccco3)ccc2N2CCOCC2)cc1,100,94,98,97,103,/,/,/,/,/,/,
CCOc1ccc(Nc2nc(NC)nc(N)c2[N+](=O)[O-])cc1,/,/,/,/,/,/,/,/,/,/,/,Yeast autofl DR=0.05;TORC1 bypass gr=3
CC(=O)CSc1ncnc2c1cnn2-c1ccccc1,183*,203*,120,103,149,/,/,/,/,/,0.1,
C=CCNC(=O)c1ccc(Cn2c(=S)[nH]c3cc4c(cc3c2=O)OCO4)cc1,96,78,90,88,81,/,/,/,/,/,/,
Cc1ccc(C(=O)N(CC(=O)NC2CCCC2)c2ccccc2Cl)s1,104,98,98,102,107,/,/,/,/,/,/,
COC(=O)c1sc(N2CCN(c3ccc(Cl)cc3)CC2)nc1N,94,96,92,/,104,/,/,/,/,/,/,
COc1ccccc1C(=O)NNC(=S)NC(=O)c1cccs1,108,122,125,126,186*,/,/,/,/,/,0.2,
C#CCOCCOCCOCCNc1nc(N2CCN(C(=O)[C@H]([C@@H](C)CC)n3cc([C@@H](N)Cc4ccc(O)cc4)nn3)CC2)nc(N2CCN(C(=O)[C@H](CCCCN)n3cc([C@@H](N)CC(C)C)nn3)CC2)n1,839*,129,59,153*,301*,107,115,97,115,98,/,
O=C1c2ccccc2C(=O)C1c1ccccn1,107,88,92,114,106,/,/,/,/,/,/,
CN1C(=O)[C@@H]2C[C@@]3([C@@]45C[C@H]6C(=O)N(C)[C@@H](Cc7ccccc7)C(=O)N6[C@@H]4Nc4ccccc45)c4ccccc4N[C@H]3N2C(=O)[C@@H]1Cc1ccccc1,94,129,99,94,155*,97,96,103,108,100,/,
CC1CC(C)CN(C(=O)COC(=O)CCC(=O)c2cccs2)C1 (stereo unspecified),97,79,86,111,165*,99,102,97,109,106,/,
CCc1ccc2c(c1)/C(=C/C(=O)c1cccs1)C(=O)N2,95,76,81,80,169*,/,/,/,/,/,0.11,
SMILES,MEP2-GFP yeast,CIT2 TOR yeast,RPL19A TOR yeast,AGP1-GFP MLPCN,LAP4 TOR yeast,LAP4 cherry2,MEP2-GFP pick2,RPL19A-GFP pick2,CIT2 GFP CP2,AGP1-GFP pick2,s288c autofluor,others
O=[N+]([O-])c1ccc(N=Nc2c(Cl)cc(O)cc2Cl)cc1,107,84,96,81,278*,/,/,/,/,/,0.82,
Cc1ccc(C(=O)NC(c2ccccc2)C(Cl)Cl)cc1 (stereo unspecified),111,105,103,113,103,/,/,/,/,/,/,
O=C(Cc1ccc(Cl)cc1)NNC(=S)NC(=O)c1cccs1,104,108,109,113,199*,/,/,/,/,/,1.1,
Cc1cccc(CC(=O)N2CCC(n3nccc3NC(=O)C3CC3)CC2)c1,106,105,100,104,110,/,/,/,/,/,/,
Cc1cc(C)c(S(=O)(=O)ON2C(=O)c3ccccc3C2=O)cc1C,109,76,70,75,171*,/,/,/,/,/,2.2,
CC(=O)Nc1ccc(NC(=O)C(C)OC(=O)CNS(=O)(=O)/C=C/c2ccc(C)cc2)cc1 (stereo unspecified),96,89,97,105,101,/,/,/,/,/,/,
CC(C)(C)c1nnc(N/N=C/c2cc(Br)ccc2O)n(N)c1=O,103,95,88,99,185*,215*,140,98,114,105,1.3,
